The values that follow come from the supplement of paper PMC4840960.

SMILES strings stand for the structures. Counter-ions that a name gives are not always drawn. ± gives the standard deviation of the averaged measurements.

One assay has as its system E18 rat cortical neuron-glia co-culture. Description: fiber score / MBP score (myelination specific beyond OL differentiation) (ratio); higher = more myelination-specific MBP alignment. The settings on record: 5 µM; treatment time: 8 days (DIV5-DIV13). Summed up: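 Primary E18 rat cortical co-cultures (papain-dissociated, 20,000 cells/well on poly-d-lysine/laminin 96-well plates) received library compounds at 1 or 5 µM in myelination medium from DIV5 to DIV13. Cells were fixed in 4 % paraformaldehyde and immunostained for MBP and Olig2 with DAPI, and four 10X fields per well in duplicate wells were analysed. The read-out is fiber score (continuous MBP fiber length per Olig2+ nucleus) divided by MBP score (thresholded MBP area × intensity per Olig2+ nucleus).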
For `CC(=O)N1CCN(c2ccc(OCC3COC(Cn4ccnc4)(c4ccc(Cl)cc4Cl)O3)cc2)CC1` (configuration not stated) [Ketoconazole], the “fiber score / MBP score” value worked out at 0.267.

As to `Nc1nc2c(ncn2COC(CO)CO)c(=O)[nH]1` [Ganciclovir], the “fiber score / MBP score” value stood at 1. Same read-out and setting: the value for `CCCCC[C@H](O)/C=C/[C@H]1[C@H](O)CC(=O)[C@@H]1CCCCCCC(=O)O` [Alprostadil] was 0.695; that for `Nc1nc(F)nc2c1ncn2[C@@H]1O[C@H](CO)[C@@H](O)[C@@H]1O` [Fludarabine] was 0.885.

For `CC(=O)CCCCn1c(=O)c2c(ncn2C)n(C)c1=O` [Pentoxifylline], the “fiber score / MBP score” value amounted to 0.839 ± 0.17.

The test system is the same in a further assay. Description: myelination (MBP fiber length per Olig2+ nucleus), % of 1 µM DAPT response (DMSO = 0) (% of DAPT); higher = more myelination, active = 50 or more. The note with it: 1 µM; treatment time: 8 days (DIV5-DIV13). Summed up: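 Primary E18 rat cortical co-cultures (papain-dissociated, 20,000 cells/well on poly-d-lysine/laminin 96-well plates) received library compounds at 1 or 5 µM in myelination medium from DIV5 to DIV13. Cells were fixed in 4 % paraformaldehyde and immunostained for MBP and Olig2 with DAPI, and four 10X fields per well in duplicate wells were analysed. Myelination was continuous straight MBP fiber length per Olig2+ nucleus, normalised to 0.1 % DMSO (0) and a 1 µM positive control (100).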
Take `CCC(=O)NS(=O)(=O)c1ccc(-c2c(-c3ccccc3)noc2C)cc1` [Parecoxib]: the myelination is -22.9 (inactive). The same measure, in the same setting: the value for `CC(=O)S[C@@H]1CC2=CC(=O)CC[C@]2(C)[C@H]2CC[C@@]3(C)[C@@H](CC[C@@]34CCC(=O)O4)[C@H]12` [Spironolactone] was -5.5 (inactive); that for `O=C1[C@H](CC[C@H](O)c2ccc(F)cc2)[C@@H](c2ccc(O)cc2)N1c1ccc(F)cc1` [Ezetimibe] was -31.2 (inactive). Same read-out and setting: the value for `C[C@]12CC[C@@H]3c4ccc(OS(=O)(=O)O)cc4CC[C@H]3[C@@H]1CCC2=O` [Estrone sulfate] was 3.23 (inactive).

On to `Oc1ncnc2[nH]ncc12` [Allopurinol], for which the myelination is 6.93 (inactive). On the same count and under the same terms, the value for `CC(C)(C)NC(=O)[C@H]1CC[C@H]2[C@@H]3CC[C@H]4NC(=O)C=C[C@]4(C)[C@H]3CC[C@]12C` [Finasteride] was -19.1 (inactive); that for `CO[C@H]1/C=C/O[C@@]2(C)Oc3c(C)c(O)c4c(c3C2=O)C2=NC3(CCN(CC(C)C)CC3)NC2=C(NC(=O)/C(C)=C\C=C\[C@H](C)[C@H](O)[C@@H](C)[C@@H](O)[C@@H](C)[C@H](OC(C)=O)[C@@H]1C)C4=O` [Rifabutin] was -2.92 (inactive).

`CCCc1cc(=O)[nH]c(=S)[nH]1` [Propylthiouracil]: the myelination was -9.29 (inactive). Still for that read-out and setting: the same measure for `N[C@@H](Cc1cc(I)c(Oc2ccc(O)c(I)c2)c(I)c1)C(=O)O` [Triiodothyronine]: -11.4 (inactive); for `CCOc1ccc2ccccc2c1C(=O)N[C@@H]1C(=O)N2[C@@H]1SC(C)(C)[C@@H]2C(=O)O` [Nafcillin]: 4.05 (inactive). The same measure, in the same setting: the value for `CC[N+](C)(C)c1cccc(O)c1` [Edrophonium] was -6.47 (inactive). The same measure, in the same setting: the value for `CN(C)[C@@H]1C(O)=C(C(=O)NCN2CCCC2)C(=O)[C@@]2(O)C(O)=C3C(=O)c4c(O)cccc4[C@@](C)(O)[C@H]3C[C@@H]12` [Rolitetracycline] was -9.77 (inactive); that for `C[C@H]1O[C@@H](O[C@H]2[C@@H](O)C[C@H](O[C@H]3[C@@H](O)C[C@H](O[C@H]4CC[C@@]5(C)[C@H](CC[C@@H]6[C@@H]5C[C@@H](O)[C@]5(C)[C@@H](C7=CC(=O)OC7)CC[C@]65O)C4)O[C@@H]3C)O[C@@H]2C)C[C@H](O)[C@@H]1O` [Digoxin] was 34 (inactive).

In the case of `N[C@@H](C(=O)N[C@@H]1C(=O)N2C(C(=O)O)=C(CSc3c[nH]nn3)CS[C@H]12)c1ccc(O)cc1` [Cefatrizine], the myelination was -4.14 (inactive). The same measure, in the same setting: the same measure for `CCN(CC)CC#CCOC(=O)C(O)(c1ccccc1)C1CCCCC1` (configuration not stated) [Oxybutynin]: 9.59 (inactive). On the same count and under the same terms, the same measure for `CC(COc1ccccc1)NC(C)C(O)c1ccc(O)cc1` (configuration not stated) [Isoxsuprine]: -4.41 (inactive). On the same count and under the same terms, the same measure for `CC(=O)Nc1ccc(CC(=O)O)cc1` [Actarit]: -13.9 (inactive). Regarding `CC(C(=O)O)c1ccc(CC2CCCC2=O)cc1` (configuration not stated) [loxoprofen], the myelination was 1.34 (inactive). The same measure, in the same setting: the same measure for `CN(C)CCOC(c1ccc(Cl)cc1)c1ccccn1` (configuration not stated) [Carbinoxamine]: 3.25 (inactive); for `CC(C)n1c(/C=C/C(O)CC(O)CC(=O)O)c(-c2ccc(F)cc2)c2ccccc21` (configuration not stated) [Fluvastatin]: -15.7 (inactive); for `CCOC(=O)[C@@]1(CCCCCCOc2ccc(Cl)cc2)CO1` [Etomoxir]: -31 (inactive). Still for that read-out and setting: the same measure for `O=C(C1CCCCC1)N1CC(=O)N2CCc3ccccc3C2C1` (configuration not stated) [Praziquantel]: 7.75 (inactive).

Regarding `CC(C)[C@H](N)C(=O)OCCOCn1cnc2c(=O)nc(N)[nH]c21` [Valaciclovir], the myelination is -21.7 (inactive).

On to `Cc1c(O)c(=O)ccn1C` [Deferiprone], for which the myelination is -11.3 (inactive).

Turning to `OCCOCCN1CCN(C2=Nc3ccccc3Sc3ccccc32)CC1` [Quetiapine hemifumarate], the myelination was -10 (inactive). With `CC(C)/N=c1\cc2n(-c3ccc(Cl)cc3)c3ccccc3nc-2cc1Nc1ccc(Cl)cc1` [Clofazimine], the myelination is -9.19 (inactive). The same measure, in the same setting: the same measure for `CCS(=O)(=O)CCn1c([N+](=O)[O-])cnc1C` [Tinidazole]: -10.7 (inactive); for `Cc1ncc([N+](=O)[O-])n1CCO` [Metronidazole]: -7.63 (inactive).

On to `CCCNC(=O)NS(=O)(=O)c1ccc(Cl)cc1` [Chlorpropamide], for which the myelination is -30.5 (inactive). The same measure, in the same setting: the same measure for `COc1ccc2[nH]c([S+]([O-])Cc3ncc(C)c(OC)c3C)nc2c1` (configuration not stated) [Omeprazole]: -8.06 (inactive); for `NCc1ccc(S(N)(=O)=O)cc1` [Mafenide]: 6.37 (inactive); for `CN[C@@H]1[C@H](O)[C@H](NC)[C@H]2O[C@@]3(O)C(=O)C[C@@H](C)O[C@H]3O[C@@H]2[C@H]1O` [Spectinomycin]: -3.04 (inactive). Regarding `CC(=O)N1CCN(c2ccc(OCC3COC(Cn4ccnc4)(c4ccc(Cl)cc4Cl)O3)cc2)CC1` (configuration not stated) [Ketoconazole], the myelination was -0.358 (inactive). In the case of `Nc1nc2c(ncn2COC(CO)CO)c(=O)[nH]1` [Ganciclovir], the myelination was -5.82 (inactive). Same read-out and setting: the same measure for `CCCCC[C@H](O)/C=C/[C@H]1[C@H](O)CC(=O)[C@@H]1CCCCCCC(=O)O` [Alprostadil]: -1.94 (inactive); for `Nc1nc(F)nc2c1ncn2[C@@H]1O[C@H](CO)[C@@H](O)[C@@H]1O` [Fludarabine]: -29.4 (inactive); for `CC(=O)CCCCn1c(=O)c2c(ncn2C)n(C)c1=O` [Pentoxifylline]: -4.66 (inactive).
